Data from PubChem BioAssay AID686979 (National Center for Advancing Translational Sciences (NCATS), 2013).
About 50,000 (12%) of roughly 420,000 compounds were called active. Not shown: some 26% with an inconclusive outcome. The entries come from a sample that favours actives as a whole. Unmarked numbers belong to inactive results. Calls follow the shape of the dose curve; as a rule, active = well fitted inhibition curve with a large enough effect; inconclusive = small, poorly fitted or top-dose-only effect; inactive = flat fitted curve, though single readings scatter.

Assay: qHTS for Inhibitors of human tyrosyl-DNA phosphodiesterase 1 (TDP1): qHTS in cells in presence of CPT; also: nearly all actives have a fitted effect of over 55% in size
Settings: chicken DT40 Tdp1-/-;hTDP1 cells + 20 nM CPT, ATP luminescence, 48 h; series mostly up to 46.2 µM; activity change, negative = growth inhibition: at the top concentration
Outline: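 Chicken DT40 Tdp1-/- cells complemented with human TDP1, 400 cells/well, exposed to compounds plus 20 nM camptothecin for at least 48 h at 37 C; viability read as ATP content by CellTiter-Glo luminescence.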
% is scaled to controls: 0 for no effect and ±100 for the full control effect; potency is read from the fitted curve at half-maximal effect.

Row | Structure (SMILES) | activity change, negative = growth inhibition [%] | Potency
1 | Cc1oc2c(c1C(=O)Nc1ccc(F)c(F)c1)C1=NCCN1C=N2 | -15 | 
2 | NS(=O)(=O)c1ccc2nc(NC(=O)CS(=O)(=O)c3ccc(F)cc3)sc2c1 | 12.2 | 
3 | CCCc1ccc(OCc2ccc(C(=O)N/N=C/c3cccc([N+](=O)[O-])c3)o2)c(OC)c1 |  | 8.2 µM (active)
4 | CCC(C)NC(=O)c1ccc(N2CCC3(CC2)OCCO3)c([N+](=O)[O-])c1 (stereo not drawn) | -25.4 | 
5 | O=C1NC[C@H](CCCCN2C[C@H](Cc3ccc(O)cc3)N(CC3CCCCC3)C(=O)C2=O)N(CCc2ccccc2)C1=O | -7.53 | 
6 | CCOc1c(OC)cccc1C(=O)NCC1(c2ccccc2)CCCC1 |  | 5.8 µM (active)
7 | O=C(CN1CCC(O)(c2cccc(C(F)(F)F)c2)CC1)NCCc1ccccc1 | -7.6 | 
8 | Nc1nc(NCC(=O)O)nc(N2CCCCCC2)c1[N+](=O)[O-] | 5.37 | 
9 | CCN(CC)S(=O)(=O)c1ccc(Cl)c(NC(=O)c2ccncc2)c1 | 7.34 | 
10 | Cn1c(=O)c2c(nc(N/N=C/c3cccs3)n2Cc2ccc(Br)cc2)n(C)c1=O |  | 20.6 µM (active)
11 | CC(C)CCN(C(=O)c1csnn1)C(C(=O)NC1CCCC1)c1ccccc1 (stereo not drawn) | -9.08 | 
12 | C=CCOC(=O)C1=C(C)NC(SCC(=O)OCC)=C(C#N)C1c1ccc(C)cc1 (stereo not drawn) | -22.3 | 
13 | CCN(C(=O)COC(=O)c1cc(S(=O)(=O)N2CCc3ccccc32)ccc1OC)C1CCS(=O)(=O)C1 (stereo not drawn) | 1.42 | 
14 | COc1cccc(NC(=O)c2cc(S(=O)(=O)N3CCc4ccccc43)cn2C)c1 | 1.38 | 
15 | Cc1ccc(-c2noc(CSc3nnc(-c4ccc(Cl)cc4)n3C)n2)cc1 |  | 18.4 µM (active)
16 | NC(=O)Nc1ccc(C(=O)OCC(=O)NC2CCCc3ccccc32)cc1 (stereo not drawn) | 0.0893 | 
17 | Cc1cc(C)cc(NS(=O)(=O)c2ccc(F)cc2)c1 | -0.189 | 
18 | Cc1nccn1-c1ccc(NC(=O)[C@H]2O[C@@H](n3cnc4c(N)ncnc43)[C@H](O)[C@@H]2O)cc1 | 1.02 | 
19 | CC(=O)NCC(=O)N(C)C(C(=O)Nc1ccc2c(c1)OCCO2)c1ccccc1 (stereo not drawn) | -4.03 | 
20 | COc1cc(NS(=O)(=O)c2ccccc2)ccc1-n1nc(C)cc1C | -9.7 | 
21 | Cc1c(Cl)cccc1NC(=S)N(Cc1ccccc1)Cc1cccnc1 | -22.2 | 
22 | CCn1c(SCC(=O)NNC(=O)c2ccc(OC)cc2)nnc1C(C)C | -2.01 | 
23 | O=C(c1cccc(Br)c1)N1CCN(Cc2cc(=O)n3nc(-c4ccccc4)sc3n2)CC1 | -1.68 | 
24 | COc1ncc2nc(-c3ccc(Cl)cc3)c(=O)n(-c3ccccc3)c2n1 | 29 | 
25 | Cc1ccc(Nc2c3c(nc4ccccc24)CCC3)cc1 |  | 11.6 µM (active)
26 | O=C(COC(=O)/C=C/c1ccc(Br)o1)Nc1cccc(S(=O)(=O)N2CCOCC2)c1 | 2.67 | 
27 | COc1ccc(/C=N/NC(=O)c2ccc(Cl)cc2)cc1COC(C)=O | -3.77 | 
28 | CCC1CCCCN1CCCNC(=O)C1CCC(Cn2c(=O)[nH]c3ccccc3c2=O)CC1 (stereo not drawn) | -20.6 | 
